Compound activity as filed in PubChem BioAssay.
Shown are actives, neighbours in structure and some others; about 1.5% of the full set was active somewhere.
EBV gp42 block = Epstein-Barr virus gp42 inhibitors, primary screen, biochemical, uHTS, fluorescence polarization. Glycoprotein 42 (Epstein-Barr virus (strain AG876)), Q1HVG2. 220,000 tested, 0.42% active. inhibition, % (tested at 21.74 µM). Fluorescence polarization binding assay, mP read-out. AID 1085, 2008; in the data active = inhibition above about 50%
Target sequence (Q1HVG2 whole entry, looked up): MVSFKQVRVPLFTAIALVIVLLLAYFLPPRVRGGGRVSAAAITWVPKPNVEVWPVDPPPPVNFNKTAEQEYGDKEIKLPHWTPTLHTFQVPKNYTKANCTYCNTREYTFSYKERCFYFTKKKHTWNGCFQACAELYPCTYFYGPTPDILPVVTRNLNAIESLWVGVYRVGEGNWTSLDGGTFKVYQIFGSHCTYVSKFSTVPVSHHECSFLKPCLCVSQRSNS
MCL1 BIM primary = inhibitors of MCL1 binding to BIM-BH3, primary screen, biochemical, fluorescence polarization. Induced myeloid leukemia cell differentiation protein Mcl-1 (Homo sapiens), Q07820. GST-MCL1 / FITC-Bim-BH3 fluorescence polarization. inhibition, % at 10.9 µM. 320,000 tested, 0.68% active. AID 2057, 2009;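 active = inhibition above the mean inhibition of all tested compounds plus 3 SD, set per campaign, cut at about 40% in these data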;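 note: 0% = DMSO wells and 100% = unlabeled Bim-BH3 peptide control; higher means more loss of mP so more displacement of Bim peptide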
Bcl-xL primary = inhibitors of human Bcl-xL, primary screen, biochemical, fluorescence polarization, HTS; GST-Bcl-xL / FITC-Bim BH3 peptide fluorescence polarization; inhibition, % at 10.9 µM; Bcl-2-like protein 1 (Homo sapiens), Q07817; 320,000 tested, 0.7% active; AID 2129, 2009;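 active = inhibition above the mean of all tested compounds plus 3 SD, cutoff set per campaign, cut at about 30% in these data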;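 note: 0% = DMSO wells and 100% = unlabeled Bim-BH3 peptide competitor; inhibitors lower millipolarization by displacing the labeled peptide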
Target sequence (Q07817 whole entry, looked up): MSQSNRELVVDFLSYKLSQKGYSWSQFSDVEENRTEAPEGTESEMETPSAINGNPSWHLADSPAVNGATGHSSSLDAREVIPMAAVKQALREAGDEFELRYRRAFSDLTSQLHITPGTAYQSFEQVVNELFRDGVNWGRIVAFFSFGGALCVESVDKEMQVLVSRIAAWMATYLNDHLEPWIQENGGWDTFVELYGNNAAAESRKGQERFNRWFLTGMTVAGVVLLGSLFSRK
GLD-1 TGE inh = GLD-1/TGE RNA complex disruptors, primary screen, biochemical, fluorescence polarization. Female germline-specific tumor suppressor gld-1 (Caenorhabditis elegans), Q17339. AID 2280, 2010. purified GLD-1 + fluorescein TGE RNA. 320,000 tested, 0.44% active. inhibition, % at 5.96 µM;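 active = percent inhibition above a per-plate cutoff, the plate mean of test compounds plus 3 SD, cut at about 30% in these data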;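 note: 0% = DMSO wells with GLD-1 and probe and 100% = wells lacking GLD-1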
eLon inh = inhibitors of E. coli Lon protease, primary screen, biochemical, fluorescence polarization | P0A9M0 | 360,000 tested, 0.42% active | inhibition, % at 7.94 µM | purified E. coli Lon protease; in the data active = inhibition above about 13%, passing the limit was not always enough;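 note: 0% = enzyme with probe and DMSO and 100% = no enzyme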
MEX-5 binding = MEX-5 zinc finger RNA-binding disruptors – biochemical, C. elegans, fluorescence polarization, MLPCN library, primary screen | Zinc finger protein mex-5 (Caenorhabditis elegans), Q9XUB2 | MEX-5/FITC-TCR2 RNA binding; active compounds read low | activity score (negative = inhibition of binding), % at 10 µM | 300,000 tested, 0.38% active | AID 1832, 2009;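 active = inhibition past about -25% in most replicates, and total fluorescence under double the plate's negative control median, limit read from the data; inconclusive = replicates evenly split on the limit, or fluorescence at least double controls; inactive = too little inhibition in most replicates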;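 note: 0% = DMSO and -100% = 5 µM competing unlabeled TCR2 RNA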
Bcl-xL conf = Bcl-xL inhibitors blocking Bim BH3 binding, confirmation, counter-screen for MCL1 inhibitor project, biochemical, fluorescence polarization; inhibition, % at 10.9 µM; 1,700 tested, 54% active; GST-Bcl-xL / FITC-Bim BH3 peptide FP binding; shares compounds with MCL1 BIM primary;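 active = inhibition above a cutoff equal to the mean inhibition of all tested compounds plus 3 SD, cut at about 30% in these data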;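 note: 0% = DMSO wells and 100% = unlabeled Bim BH3 control peptide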
MCL1 inh confirm = inhibitors of MCL1 binding to BIM-BH3, confirmation, biochemical, fluorescence polarization, triplicate; inhibition, % at 10.9 µM; 1,700 tested, 61% active; shares compounds with MCL1 BIM primary; AID 2168, 2009; GST-MCL1 / FITC-Bim-BH3 fluorescence polarization;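 active = inhibition above the average of all tested compounds plus 3 SD, cut at about 40% in these data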;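 note: 0% = DMSO wells and 100% = unlabeled Bim-BH3 control peptide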
GLD-1 TGE cf = GLD-1/TGE RNA binding inhibitors, retest, confirmation, biochemical, fluorescence polarization, triplicate; GLD-1/FL-TGE RNA fluorescence polarization; shares compounds with GLD-1 TGE inh; 550 tested, 10% active; inhibition, % at 5.96 µM;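 active = average inhibition across triplicates above the hit cutoff set in the primary screen, cut at about 32% in these data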;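 note: 0% = GLD-1 with RNA probe and DMSO and 100% = wells lacking GLD-1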
Starred values were filed as active, the others as inactive; ? = inconclusive; . = no result given; + = active, no number.

SMILES	EBV gp42 block	MCL1 BIM primary	Bcl-xL primary	GLD-1 TGE inh	eLon inh	MEX-5 binding	Bcl-xL conf	MCL1 inh confirm	others
COc1ccccc1NS(=O)(=O)c1cc(NC(=O)CCc2nc3ccccc3c(=O)[nH]2)ccc1C	.	8	9	1	-6	-6	.	.
COc1ccc(/C=N/Nc2cc(C)nc3c(C)cccc23)cc1	.	4	2	3	0	0	.	.
COc1ccccc1-n1cc(CN2CCN(CC=C(C)C)C(CCO)C2)cn1 (stereo unspecified)	-10	-7	-6	-3	0	0	.	.
CC(C)[C@H](NC(=O)N1CC(=O)Nc2ccccc21)C(=O)N[C@@H](C(=O)O)c1ccccc1	.	-6	7	-8	1	2	.	.
CCOC(=O)c1c(S(=O)(=O)NCC(=O)N2CCN(c3ccc(OC)cc3)CC2)c(C)n(C)c1C	.	-1	5	-1	-1	1	.	.
O=c1[nH]c(Nc2ccc(F)cc2)cc2ccccc12	17	66*	54*	66*	-10	-15	12	13	GLD-1 TGE cf=8
CCOC(=O)C1=C(C)OC(N)=C(C#N)C1c1cc2c(cc1[N+](=O)[O-])OCO2 (stereo unspecified)	30	44*	36*	38*	2	-2	49*	73*	GLD-1 TGE cf=7
Cc1ccc(-n2c(C)nc3c(cnn3-c3ccc(C)c(C)c3)c2=O)cc1C	-10	79*	76*	75*	4	-1	14	7	GLD-1 TGE cf=0
NC(=O)[C@@H]1CCCN1Cc1c(C(=O)N2CCN(C3CCCCC3)CC2)nc2ccccn12	.	20	25	13	-3	-3	.	.
CC1CN(C(=O)CCNC(=O)c2ccccc2Cl)CC(C)O1 (stereo unspecified)	.	5	9	4	-10	1	.	.
COC(=O)c1[nH]c2ccccc2c1NC(=O)/C=C/c1ccc2c(c1)OCO2	-25	4	1	-1	-23	1	.	.
Cc1nc(SCC(=O)Nc2c(C)n(C)n(-c3ccccc3)c2=O)[nH]c(=O)c1Cc1ccccc1	-7	71*	55*	47*	-21	2	11	5	GLD-1 TGE cf=7
CC(C)=C(NC(=O)c1ccccc1)C(=O)Nc1cccc(C)c1	.	3	1	8	5	3	.	.
COc1ccc(NC(=O)Nc2cc(C)cc(C)c2)cn1	29	58*	58*	48*	29	-36*	62*	79*	GLD-1 TGE cf=43*
CCCOc1ccc(C2C3=C(CCCC3=O)N(CC(=O)O)C3=C2C(=O)CCC3)cc1OCC	.	101*	81*	33*	10	2	-4	-10	GLD-1 TGE cf=1
Nc1cccc2c1C(=O)N(c1ccccc1)C2=O	.	80*	69*	70*	14	-26*	65*	79*	GLD-1 TGE cf=67*
CC(C)(C)C(=O)Nc1nnc(SCC(=O)NC2CCCCC2)s1	.	4	1	2	-2	3	.	.
Cc1cc(C(=O)O)ccc1-n1c(C)ccc1C	-10	98*	47*	26	.	-88*	89*	141*
CNc1nc2cc([N+](=O)[O-])c([N+](=O)[O-])cc2nc1NC	7	98*	90*	98*	2	3	12	7	GLD-1 TGE cf=8
CC(=O)N1N=C(c2ccc(Cl)cc2)CC1c1ccco1 (stereo unspecified)	-19	40*	4	0	8	1	4	6
CCOC(=O)c1cc(-c2ccccc2C)n(CC2CC(c3ccc(OC)cc3)=NO2)n1 (stereo unspecified)	.	.	.	3	-10	.	.	.
O=C1C2C3C=CC(C3)C2C(=O)N1c1ccccc1 (stereo unspecified)	2	0	3	-2	2	1	.	.
Cc1ccc(CNC(=O)/C(C#N)=C/c2ccc(C)s2)cc1	-6	2	4	-2	-2	-2	.	.
CC1CCN(Cc2c(C(=O)N3CCc4ccccc4C3)nc3ccc(Cl)cn23)CC1	.	13	13	17	-18	-2	.	.
COc1cc(CN2CCCN(C)CC2)cc([N+](=O)[O-])c1O	.	0	4	1	-1	-1	.	.
SMILES	EBV gp42 block	MCL1 BIM primary	Bcl-xL primary	GLD-1 TGE inh	eLon inh	MEX-5 binding	Bcl-xL conf	MCL1 inh confirm	others
Cc1ccc(-c2csc(N3CCN(CCCn4c(-c5ccncc5)nc5ccccc54)CC3)n2)cc1	.	4	-2	-3	1	0	.	.
COc1ccc2nc3cc(Cl)ccc3c(Nc3cc(C(C)C)c(O)cc3C)c2c1	15	-4	-4	5	11	-1	.	.
COc1ccc2c(c1)c(=O)c(C(=O)c1ccc(F)cc1)cn2CC(=O)Nc1ccc(F)cc1	-3	71*	75*	69*	-15	1	4	-6	GLD-1 TGE cf=-2
O=C(N/N=C/c1sc(N2CCOCC2)nc1-c1ccccc1)c1ccccc1F	-2	-8	2	4	.	-1	.	.
CSc1nc2nc3c(cc2c(=O)n1-c1ccccc1C)COC(C)(C)C3	-16	59*	57*	46*	5	-1	-4	0	GLD-1 TGE cf=-6
CCOc1c(Br)cc(C(=O)N2CCCN(C)CC2)cc1OC	.	5	3	9	-10	2	.	.
C=CCN1C(=O)C2(OCCO2)c2cc(C)ccc21	.	40*	19	8	2	1	4	1
O=C1C=C(O)c2cccc3cccc1c23	.	86*	71*	36*	25	0	67*	86*	GLD-1 TGE cf=57*
Cc1cccc(-n2c(SCc3cc(=O)n4ccsc4n3)nc3ccccc32)c1	78*	67*	73*	43*	-3	-6	63*	89*	GLD-1 TGE cf=26
CN(CCc1ccccn1)C(=O)CC1C(=O)NCCN1Cc1ccc(-c2ccccc2)cc1 (stereo unspecified)	1	14	14	7	10	0	.	.
Cc1cc2cc(CNC(=O)c3ccc4c(c3)OCO4)ccc2[nH]1	.	53*	37*	33*	19	-2	19	9	GLD-1 TGE cf=0
CCC(CNc1cc(OC)cc2cccnc12)NC1CCCCC1 (stereo unspecified)	22	+	+	33*	71	-11	50*	62*	GLD-1 TGE cf=-6
NC1=NC(=O)C2(COC(c3ccncc3)OC2)S1 (stereo unspecified)	-11	-5	0	0	2	-1	.	.
